This note sets out measurements from PubChem BioAssay AID1709 (National Center for Advancing Translational Sciences (NCATS), 2009).

Activity calls are given as the source filed them.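 How the source made its calls: active means lower max turbidity than the uninhibited signal, meaning microtubule assembly was blocked; inactive means reaching the full max turbidity.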

The assay is described as follows: Assay for Inhibitors of Tau-Mediated Microtubule Assembly. The following applies: purified tubulin + K18 tau, A340 turbidity kinetics, 45 min, at 50 µM; half-max time: measured here: time to half-max turbidity, stronger effect = higher value; max turbidity: stronger effect = lower value. An excerpt: NIH Molecular Libraries Probe Production Network [MLPCN] NIH Chemical Genomics Center [NCGC] MLPCN Grant: X01 MH083262-01 Assay Provider: Carlo Ballatore, University of Pennsylvania NCGC Assay Overview: The microtubule-associated protein tau is an abundant protein in the axons of neurons that stabilizes microtubules. With its ability to modulate microtubule dynamics, tau contributes directly or indirectly, to key structural and regulatory cellular functions. Particularly important is the influence tau exerts on axonal transport, which allows signaling molecules, trophic factors and other essential cellular constituents to travel along the axons. Under pathological conditions, tau becomes sequestered into insoluble aggregates called neurofibrillary tangles. This phenomenon is believed to have pathological consequences by promoting axonal transport deficits that ultimately lead to synaptic dysfunction and neuronal loss. Because tau binds and stabilizes microtubules, tau fibrillization inhibitors were tested whether they interfere with tau-mediated tubulin polymerization. An in vitro assay was used where purified brain tubulin monomers were assembled into microtubules after the addition of GTP and tau. Microtubule assembly was monitored by the change in absorbance at 340 nm. Hong, M., Zhukareva, V., Vogelsberg-Ragaglia, V., Wszolek, Z., Reed, L., Miller, B. I., Geschwind, D. H., Bird, T. D., McKeel, D., Goate, A., Morris, J. C., Wilhelmsen, K. C., Schellenberg, G. D., Trojanowski, J. Q., and Lee, V. M. Y. (1998) Science 282, 1914-1917.
NCGC Assay Protocol Summary: Lyophilized bovine brain tubulin was reconstituted in RAB (100 mM MES, pH 6.9; 1 mM EDTA; 0.5 mM MgSO4) at a concentration of 10 mg/ml. Compounds (50 uM) were added to K18 tau (40 uM) in RAB and pre-incubated at room temperature for 60 minutes. To initiate the MT assembly reaction, 8.25 ul per well of 10 mg/ml tubulin was dispensed on a UV-clear 384-well plate, followed by 1.0 ul of 100 mM GTP in RAB and 41.25 ul of the compound:tau mixture. […] The plate was incubated in a Spectramax M5 plate reader at 37 C and the absorbance at 340 nm was read every minute for 45 minutes.
In the case of `O=C(Cc1ccccc1)Nc1sc2c(c1C(=O)Nc1ccc(Cl)cc1)CCCC2`, the half-max time was determined as 10 min and the max turbidity is 0.682 (inactive).
With `COC(=O)c1c(NC(=O)CCCOc2ccc(C)cc2)sc2c1C(C(=O)OC)CC2` (stereo unspecified), the max turbidity is 0.764 (inactive) and the half-max time turned out to be 11.1 min.
On to `COC(=O)c1nn(-c2ccc(OC)cc2)c(=O)c2c(N)sc(C)c12`, for which the half-max time stood at 13.3 min and the max turbidity is 0.579 (inactive).
Regarding `COC(=O)c1c(NC(=O)CCCOc2cccc(C)c2)sc2c1C(C(=O)OC)CC2` (stereo unspecified), the half-max time was found to be 12 min and the max turbidity is 0.825 (inactive).
On to `CCOC(=O)c1nn(-c2ccc(OC)cc2)c(=O)c2c(N)scc12`, for which the max turbidity was 0.782 (inactive) and the half-max time was 12.7 min.
The matching figures for `CCOC(=O)c1nn(-c2ccccc2)c(=O)c2c(N)scc12`: 0.65 (inactive) and 12.3 min.
In the same order, the values of `COC(=O)c1c(NC(=O)CCCOc2ccc(C(C)(C)C)cc2)sc2c1C(C(=O)OC)CC2` (stereo unspecified) are 1.01 (inactive) and 12.6 min.
In the same order, the values of `COC(=O)c1c(NC(=O)C(C)(C)C)sc2c1C(C(=O)OC)CC2` (stereo unspecified) are 0.839 (inactive) and 12.9 min.
